In PubChem BioAssay (Tox21):
Records with an inconclusive call do not appear. Calls of active or inactive are those of the source. Unless noted, the call rests on the fitted dose curve; in most records, active means well fitted curve in the direction sought with a large enough effect in the repeat runs; inconclusive means weak or mixed curves; inactive means no such curve, though single readings can be large; an effect the other way counts as inactive or inconclusive.

Key:
[1] = molecular target: Retinoic acid receptor RXR-alpha (Homo sapiens) (UniProt P19793); experiment: qHTS assay to identify small molecule agonists of the RXR signaling pathway (AID 1159527; calls by dose curve; further: nearly all actives have a fitted effect of over 35% in size)
Chain of Retinoic acid receptor RXR-alpha (Homo sapiens) (P19793 whole entry, looked up): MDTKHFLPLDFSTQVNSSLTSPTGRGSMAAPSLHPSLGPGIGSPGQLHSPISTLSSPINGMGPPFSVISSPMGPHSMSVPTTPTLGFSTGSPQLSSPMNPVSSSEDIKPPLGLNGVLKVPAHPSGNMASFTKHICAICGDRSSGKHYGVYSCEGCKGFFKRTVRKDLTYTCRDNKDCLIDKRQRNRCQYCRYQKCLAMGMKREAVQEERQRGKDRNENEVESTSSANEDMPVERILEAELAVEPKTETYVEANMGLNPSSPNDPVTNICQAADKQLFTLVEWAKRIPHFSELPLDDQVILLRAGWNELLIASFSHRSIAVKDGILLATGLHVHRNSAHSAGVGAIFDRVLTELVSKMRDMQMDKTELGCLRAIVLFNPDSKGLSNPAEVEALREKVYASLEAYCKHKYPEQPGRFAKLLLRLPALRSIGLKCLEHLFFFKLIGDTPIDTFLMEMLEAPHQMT
In short: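 GeneBLAzer RXR-alpha-UAS-bla HEK 293T cells in 2% charcoal-stripped FBS medium were exposed to compounds for 16 hr at 37 C in agonist mode. Beta-lactamase reporter read as 460/530 nm FRET ratio after 2 hr substrate loading.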

[2] = qHTS assay to identify small molecule agonists of the RXR signaling pathway - cell viability counter screen (AID 1159529); further: series mostly up to about 77 µM; nearly all actives have a fitted effect of over 50% in size
In short: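 RXR-alpha-UAS-bla HEK 293T cells in medium with 2% charcoal-stripped FBS were pre-incubated 5 hr, then compound-treated 16 hr at 37 C. Viability was read by CellTiter-Glo luminescence in the same wells as the beta-lactamase assay, with tetraoctyl ammonium bromide as positive control.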

[3] = qHTS assay to identify small molecule antagonists of the estrogen related receptor (ERR) signaling pathway from Tox21 library - cell viability counter screen (AID 1224834); further: nearly all actives have a fitted effect of over 30% in size
In short: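 Fluorescence from CellTiter-Fluor gives the viability read-out, taken 30 min after reagent addition. Before that, ERR cells seeded 6 h earlier were incubated with compounds for 17.5 h at 37 C.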

[4] = molecular target: Luciferin 4-monooxygenase (Photinus pyralis) (UniProt P08659); experiment: qHTS assay to identify small molecule inhibitors of firefly luciferase (AID 1224835); further: nearly all actives have a fitted effect of over 25% in size; further: potency means the concentration at half of the fitted maximal effect; on activity change, negative = inhibition: series mostly up to about 120 µM
Chain of Luciferin 4-monooxygenase (Photinus pyralis) (P08659 whole entry, looked up): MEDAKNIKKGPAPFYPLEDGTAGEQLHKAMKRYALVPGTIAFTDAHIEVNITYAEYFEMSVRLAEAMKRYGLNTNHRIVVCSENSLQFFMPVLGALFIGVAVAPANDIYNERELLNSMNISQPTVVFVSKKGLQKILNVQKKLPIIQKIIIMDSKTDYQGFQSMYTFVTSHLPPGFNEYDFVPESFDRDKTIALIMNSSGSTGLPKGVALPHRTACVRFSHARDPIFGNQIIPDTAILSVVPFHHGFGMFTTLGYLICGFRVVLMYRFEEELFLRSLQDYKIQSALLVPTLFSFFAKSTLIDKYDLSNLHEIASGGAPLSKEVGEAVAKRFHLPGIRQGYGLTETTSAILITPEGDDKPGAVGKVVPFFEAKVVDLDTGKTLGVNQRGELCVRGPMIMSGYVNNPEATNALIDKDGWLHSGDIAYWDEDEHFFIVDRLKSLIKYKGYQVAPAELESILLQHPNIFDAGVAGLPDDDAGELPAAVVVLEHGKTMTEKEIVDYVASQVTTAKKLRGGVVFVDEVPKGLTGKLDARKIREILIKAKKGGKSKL
In short: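 Biochemical qHTS: compounds run as interplate titrations against purified firefly enzyme, with D-luciferin and ATP each at its KM concentration. Light output recorded by CCD imaging.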

[5] = qHTS assay to identify small molecule agonists of the constitutive androstane receptor (CAR) signaling pathway - cell viability counter screen (AID 1224836); further: series mostly up to about 92 µM; nearly all actives have a fitted effect of over 45% in size
In short: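 HepG2 cells stably carrying hCAR and a CYP2B6-2.2kb reporter; 15-concentration compounds plus PK11195 (final 0.75 uM), 23 hr at 37 C/5% CO2. Viability read by CellTiter-Fluor fluorescence.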

[6] = qHTS assay to identify small molecule antagonists of the constitutive androstane receptor (CAR) signaling pathway - cell viability counter screen (AID 1224837); further: series mostly up to about 92 µM; nearly all actives have a fitted effect of over 45% in size
In short: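 HepG2-CYP2B6-hCAR cells, 2500/well, 4 hr pre-incubation; compound titration, 15 conc.; CITCO 50 nM final; 23 hr, 37 C/5% CO2; CellTiter-Fluor, fluorescence intensity.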

[7] = molecular target: Nuclear receptor subfamily 1 group I member 3 (Homo sapiens) (UniProt Q14994); experiment: qHTS assay to identify small molecule antagonists of the constitutive androstane receptor (CAR) signaling pathway (AID 1224838);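 further: HepG2 cells stably expressing hCAR with CYP2B6 luciferase reporter stimulated by CITCO; nearly all actives have a fitted effect of over 40% in size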
Chain of Nuclear receptor subfamily 1 group I member 3 (Homo sapiens) (Q14994 whole entry, looked up): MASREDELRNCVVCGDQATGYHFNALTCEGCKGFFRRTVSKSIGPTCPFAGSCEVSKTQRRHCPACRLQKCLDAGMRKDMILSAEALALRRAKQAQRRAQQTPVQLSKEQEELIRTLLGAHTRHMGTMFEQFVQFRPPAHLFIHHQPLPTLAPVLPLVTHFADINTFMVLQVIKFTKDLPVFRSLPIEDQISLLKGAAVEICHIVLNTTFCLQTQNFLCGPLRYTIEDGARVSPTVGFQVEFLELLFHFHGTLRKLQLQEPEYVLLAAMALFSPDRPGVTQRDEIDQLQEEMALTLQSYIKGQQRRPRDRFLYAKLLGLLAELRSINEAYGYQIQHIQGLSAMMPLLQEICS
In short: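 HepG2-CYP2B6-hCAR cells; 4 h pre-incubation; cpd (15 conc) + CITCO 50 nM final; 24 h, 37 C/5% CO2; ONE-Glo, luminescence.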

[8] = molecular target: Nuclear receptor subfamily 1 group I member 3 (Homo sapiens) (UniProt Q14994); experiment: qHTS assay to identify small molecule agonists of the constitutive androstane receptor (CAR) signaling pathway (AID 1224839);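 further: HepG2 cells stably carrying human CAR and a CYP2B6 luciferase reporter; series mostly up to about 92 µM; nearly all actives have a fitted effect of over 15% in size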
In short: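 HepG2 cells stably co-transfected with hCAR and a CYP2B6-2.2kb luciferase reporter; compounds at 15 concentrations with 0.75 uM PK11195 present. After 24 hr at 37 C, luciferase read by ONE-Glo luminescence.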

[9] = qHTS assay to identify small molecule antagonists of the estrogen related receptor signaling pathway with the pleiotropic PPARgamma coactivator (PGC) from Tox21 10K library - cell viability counter screen (AID 1224840; active means well fitted cell-killing curve with a large enough effect in the repeat runs, not every such curve was filed as active; further: nearly all actives have a fitted effect of over 40% in size)
In short: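 PGC/ERR cells, 2,000/well; 6 h pre-incubation 37 C/5% CO2; cpd in DMSO via pin tool; 17.5 h 37 C; CellTiter-Fluor, 30 min; fluorescence.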

[10] = molecular target: Thyrotropin receptor (Homo sapiens) (UniProt P16473); experiment: qHTS assay to identify small molecule agonists of the thyroid stimulating hormone receptor (TSHR) signaling pathway (AID 1224843; calls by dose curve; further: nearly all actives have a fitted effect of over 45% in size)
Chain of Thyrotropin receptor (Homo sapiens) (P16473 whole entry, looked up): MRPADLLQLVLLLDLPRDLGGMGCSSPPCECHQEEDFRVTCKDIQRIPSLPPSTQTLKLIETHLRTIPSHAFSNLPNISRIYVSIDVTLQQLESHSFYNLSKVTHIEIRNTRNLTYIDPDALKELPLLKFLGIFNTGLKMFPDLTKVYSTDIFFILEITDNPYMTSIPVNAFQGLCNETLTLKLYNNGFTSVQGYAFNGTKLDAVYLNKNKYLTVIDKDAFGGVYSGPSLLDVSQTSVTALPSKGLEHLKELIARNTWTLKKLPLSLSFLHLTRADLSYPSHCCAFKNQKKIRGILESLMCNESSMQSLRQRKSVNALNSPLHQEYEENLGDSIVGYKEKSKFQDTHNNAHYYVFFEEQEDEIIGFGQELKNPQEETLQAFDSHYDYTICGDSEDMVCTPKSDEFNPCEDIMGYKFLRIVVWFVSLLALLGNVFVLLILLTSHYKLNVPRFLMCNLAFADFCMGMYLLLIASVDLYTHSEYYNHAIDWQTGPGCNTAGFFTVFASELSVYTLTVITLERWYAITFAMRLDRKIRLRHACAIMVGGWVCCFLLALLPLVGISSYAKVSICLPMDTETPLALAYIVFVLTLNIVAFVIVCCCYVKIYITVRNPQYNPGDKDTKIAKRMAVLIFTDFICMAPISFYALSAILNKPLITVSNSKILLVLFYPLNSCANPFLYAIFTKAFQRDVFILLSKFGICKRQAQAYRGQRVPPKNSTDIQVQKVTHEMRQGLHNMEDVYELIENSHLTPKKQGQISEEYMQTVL
In short: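 TSHR-HEK293 cells in agonist mode, 30 min room-temperature step, then cAMP measured by competitive HTRF (cAMP-d2 with anti-cAMP cryptate) after 1 h at room temperature. Tested at 15 concentrations in triplicate.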

[11] = qHTS assay to identify small molecule agonists of the hypoxia (HIF-1) signaling pathway - cell viability counter screen (AID 1224844; calls by dose curve; further: nearly all actives have a fitted effect of over 50% in size)
In short: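 ME-180 HRE-bla cells, 2,000/well, 0.5% dialyzed FBS; 5 hr settle, 17 hr compound at 37C/5% CO2; CCF4-AM reporter read first, then CellTiter-Glo luminescence after 30 min RT.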

[12] = qHTS assay to identify small molecule agonists of H2AX (AID 1224845; active means well fitted activation curve with a large enough effect in the signal ratio in the repeat runs, not every such curve was filed as active; the % refers to the signal ratio)
In short: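 Wild-type CHO-K1 cells, plated overnight, exposed 3hr at 37C to 15 concentrations (0.76% DMSO final). Lysed, then HTRF anti-pH2AX (S139) cryptate and anti-H2AX-d2 antibodies, 24 hr room temperature; 665/620 nm emission read.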

[13] = qHTS assay to identify small molecule antagonists of the retinoic acid receptor (RAR) signaling pathway (AID 1159552; further: nearly all actives have a fitted effect of over 50% in size)
In short: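 Retinol signaling pathway inhibitors screened in C3RL4 RARE-luciferase reporter cells seeded overnight at 37 C, then compounds added with 1 uM (final) retinol as pathway substrate. After 6 hr at 37 C, luciferase luminescence read after 30 min at room temperature.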

[14] = qHTS assay to identify small molecule agonists of the retinoic acid receptor (RAR) signaling pathway (AID 1159553)
In short: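 Luminescence from a RARE-driven luciferase reporter in C3RL4 cells served as the read-out, measured after 30 min with detection reagent at room temperature. Compounds in DMSO were applied for 6 hr at 37 C following overnight seeding.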

[15] = qHTS assay to identify small molecule antagonists of the estrogen related receptor signaling pathway with the pleiotropic PPARgamma coactivator (PGC) from Tox21 10K library (AID 1224841; call rule not given here; further: series mostly up to about 92 µM; actives are mostly falling curves and most rising ones were filed inactive; nearly all actives have a fitted effect of over 50% in size)
In short: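 PGC/ERR cell line, 2,000 cells/well; 6 h pre-incubation 37 C/5% CO2; compounds (DMSO) pinned in; 18 h, 37 C; One-Glo, 30 min RT; luminescence.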

[16] = qHTS assay to identify small molecule agonists of the estrogen related receptor signaling pathway with the pleiotropic PPARgamma coactivator (PGC) from Tox21 10K library (AID 1224842); further: nearly all actives have a fitted effect of over 15% in size
In short: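 PGC/ERR reporter cell line, 2,000 cells per well, incubated 6 h at 37 C before 23 nL compound in DMSO was added. After 18 h at 37 C, One-Glo luminescence read following 30 min at room temperature.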

[17] = qHTS assay to identify small molecule antagonists of the estrogen related receptor (ERR) signaling pathway (AID 1224819)
In short: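 Seed ERR cells 2,000/well; rest 6 h at 37 C/5% CO2; pin compounds in DMSO; incubate 18 h at 37 C; add One-Glo; wait 30 min at room temperature; measure luminescence.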

[18] = qHTS assay to identify small molecule agonists of the estrogen related receptor (ERR) signaling pathway (AID 1224820)
In short: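 Cells: ERR line from NTP, 2,000/well. Pre-incubation 6 h, 37 C/5% CO2. Compound (DMSO) pin transfer, 18 h 37 C. One-Glo, 30 min RT, luminescence.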

[19] = qHTS assay to identify small molecule agonists of the estrogen related receptor signaling pathway with the pleiotropic PPARgamma coactivator (PGC) (AID 1224823)
In short: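 Steps: plate PGC/ERR cells at 2,000 cells/well; incubate 6 h, 37 C/5% CO2; pin-transfer compounds (DMSO); incubate 18 h, 37 C; add One-Glo; 30 min RT; read luminescence.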

[20] = qHTS assay to identify small molecule antagonists of the retinoid acid receptor (RAR) signaling pathway - cell viability counter screen (AID 1159551); further: nearly all actives have a fitted effect of over 35% in size
In short: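 Luminescent ATP quantitation (CellTiter-Glo) gave cell viability in C3RL4 cells exposed to test chemicals for 6 h at 37 C alongside 1 uM final retinol.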
On the % scale 0 is the no-effect control and ±100 the full control effect.

Cc1cccc(OCC(O)CNC(C)(C)C)c1C (configuration not stated)
inactive: Potency [1] | outcome [2] | Potency [3] | Potency [4] | Potency [5] | Potency [6] | outcome [7] | Potency [8] | outcome [9] | Potency [10] | outcome [11] | outcome [12]

N[C@@H](COP(=O)(O)O)C(=O)O
inactive: activation [1] 7.83% [at 15.8 µM] | activity change, negative = cytotoxicity [2] 11.4% [at 15.8 µM] | activity change, negative = inhibition [4] 0.319% [at 23.6 µM] | viability change, negative = cytotoxic [5] 0.478% [at 19 µM] | activity change, negative = cytotoxicity [6] 10.4% [at 19 µM] | activity, negative = inhibition [7] 2.8% [at 19 µM] | activation [8] -2.56% [at 19 µM] | viability change, negative = cytotoxic [9] 2.06% [at 19 µM] | activity change, negative = cytotoxicity [11] -1.64% [at 15.8 µM] | activation (H2AX phosphorylation) [12] -3.89% [at 31.6 µM]

NNc1nnc(NN)c2ccccc12
inactive: Potency [1] | outcome [2] | outcome [13] | Potency [3] | Potency [5] | Potency [6] | outcome [7] | Potency [8] | outcome [9] | Potency [10] | outcome [11] | outcome [12]
active: Potency [4] 17.4 µM

C=Cc1ccccn1
inactive: Potency [1] | outcome [2] | Potency [14] | Potency [3] | Potency [4] | Potency [5] | Potency [6] | outcome [7] | Potency [8] | outcome [9] | Potency [10] | outcome [11] | outcome [12]

CC(=O)N[C@@H](CCC(=O)O)C(=O)O
inactive: Potency [1] | outcome [2] | Potency [3] | Potency [4] | Potency [5] | Potency [6] | outcome [7] | outcome [9] | Potency [15] | outcome [16] | Potency [10] | outcome [11] | outcome [12]

CC(S)C(=O)NCC(=O)O (configuration not stated)
inactive: Potency [1] | outcome [2] | outcome [13] | Potency [5] | Potency [6] | outcome [7] | outcome [9] | Potency [10] | outcome [11] | outcome [12]

O=C(CS(=O)Cc1ccco1)NC/C=C\COc1cc(CN2CCCCC2)ccn1 (configuration not stated)
inactive: Potency [1] | outcome [2] | Potency [3] | Potency [5] | Potency [6] | outcome [7] | Potency [8] | outcome [9] | Potency [15] | outcome [16] | Potency [10] | outcome [11] | outcome [12]

CC(C)N(c1ccccc1)C(C)C
inactive: Potency [1] | outcome [2] | Potency [5] | Potency [6] | outcome [7] | Potency [8] | outcome [9] | Potency [10] | outcome [11] | outcome [12]

ClCCCl
inactive: Potency [1] | outcome [2] | Potency [5] | Potency [6] | outcome [7] | Potency [8] | outcome [16] | outcome [11] | outcome [12]

O=C1c2ccccc2C(=O)c2cc(S(=O)(=O)O)ccc21
inactive: Potency [1] | outcome [2] | outcome [13] | Potency [14] | Potency [5] | Potency [6] | outcome [7] | outcome [9] | Potency [10] | outcome [11] | outcome [12]

COc1ccc(C2CNC(=O)C2)cc1OC1CCCC1 (configuration not stated)
inactive: Potency [1] | outcome [2] | outcome [17] | outcome [18] | outcome [19] | Potency [3] | Potency [4] | Potency [5] | Potency [6] | outcome [9] | Potency [15] | outcome [16] | Potency [10] | outcome [11] | outcome [12]

O=C1c2cccc3c2[C@H](CCC3)CN1[C@@H]1CN2CCC1CC2
inactive: Potency [1] | outcome [20] | outcome [13] | Potency [5] | Potency [6] | outcome [9] | Potency [15] | Potency [10] | outcome [11] | outcome [12]

CN(C)CCOCCO
inactive: Potency [1] | outcome [20] | Potency [3] | Potency [5] | Potency [6] | outcome [7] | Potency [8] | outcome [9] | Potency [15] | outcome [16] | Potency [10] | outcome [11] | outcome [12]

CN(C)C(=O)CNC(=O)Cc1ccccc1
inactive: Potency [1] | outcome [20] | Potency [3] | Potency [4] | Potency [5] | Potency [6] | outcome [7] | Potency [8] | outcome [9] | outcome [11] | outcome [12]

CCCC/C=C/C=C\C=O
inactive: Potency [1] | outcome [20] | Potency [3] | Potency [4] | Potency [5] | Potency [6] | outcome [7] | Potency [8] | outcome [9] | Potency [10] | outcome [12]

O=S(=O)(O)CCN1CCN(CCO)CC1
inactive: Potency [1] | outcome [20] | Potency [3] | Potency [5] | Potency [6] | outcome [7] | Potency [8] | outcome [9] | Potency [15] | outcome [16] | Potency [10] | outcome [11] | outcome [12]
